The panel holds about 83,000 compounds, 20% with a hit somewhere; the sample as a whole holds those more often.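 Growth was measured after 48 h exposure to one concentration of compound in 96-well plates. Values under 10 count as active.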 Calls of active or inactive are those of the source.
How the values were obtained:
Assay in all cases: NCI-60 one-dose screen, 48 h (100 = growth as untreated, 0 = no growth, -100 = all killed)
HCT-15 colon = conditions: 10 µM unless noted
HT29 colon = conditions: 10 µM unless noted
U251 CNS = conditions: 10 µM unless noted
PC-3 prostate = conditions: 10 µM unless noted
SK-MEL-5 melanoma = conditions: 10 µM unless noted
UACC-62 melanoma = conditions: 10 µM unless noted
LOX IMVI melanoma = conditions: 10 µM unless noted
SK-MEL-28 melanoma = conditions: 10 µM unless noted
SK-MEL-2 melanoma = conditions: 10 µM unless noted
SN12C renal = conditions: 10 µM unless noted
UO-31 renal = conditions: 10 µM unless noted
TK-10 renal = conditions: 10 µM unless noted
ACHN renal = conditions: 10 µM unless noted
CAKI-1 renal = conditions: 10 µM unless noted
A498 renal = conditions: 10 µM unless noted
CCRF-CEM leukemia = conditions: 10 µM unless noted
SNB-75 CNS = conditions: 10 µM
SNB-19 CNS = conditions: 10 µM unless noted
EKVX NSCLC = conditions: 10 µM unless noted
MOLT-4 leukemia = conditions: 10 µM unless noted

Measured: growth

COc1ccc(N2CCN(Cc3cc(C(=O)/C=C/c4c[nH]c5ccccc45)ccc3O)CC2)cc1
inactive: HCT-15 colon 98.7% | HT29 colon 106% | U251 CNS 95% | PC-3 prostate 88.3% | SK-MEL-5 melanoma 99.6% | UACC-62 melanoma 101% | LOX IMVI melanoma 97.2% | SK-MEL-28 melanoma 110% | SK-MEL-2 melanoma 107% | SN12C renal 97.1% | UO-31 renal 55.9% | TK-10 renal 117% | ACHN renal 97.4% | CAKI-1 renal 90.2% | A498 renal 106% | CCRF-CEM leukemia 95.8%

COc1ccc(CN2CCc3c(Sc4ccccc4)nc(N)nc3C2=O)c(OC)c1
inactive: HCT-15 colon 66.8% | SNB-75 CNS 66.5% | SNB-19 CNS 82% | U251 CNS 72.3% | PC-3 prostate 52.1% | SK-MEL-5 melanoma 51.1% | UACC-62 melanoma 52.5% | LOX IMVI melanoma 71.3% | SK-MEL-28 melanoma 90.9% | SK-MEL-2 melanoma 58.6% | EKVX NSCLC 57% | SN12C renal 53.1% | UO-31 renal 29.6% | TK-10 renal 59.9% | ACHN renal 65% | CAKI-1 renal 27.7% | A498 renal 66% | CCRF-CEM leukemia 46.7%

NNc1cccc(/C=C/c2ccccc2)cc1=O
inactive: HCT-15 colon 33% | SNB-75 CNS 81.3% | SNB-19 CNS 67.7% | U251 CNS 48.5% | PC-3 prostate 61.3% | SK-MEL-5 melanoma 62.6% | UACC-62 melanoma 54.5% | LOX IMVI melanoma 33.4% | SK-MEL-28 melanoma 81.9% | SK-MEL-2 melanoma 83.1% | EKVX NSCLC 47.9% | SN12C renal 71.6% | UO-31 renal 24.9% | TK-10 renal 70.7% | ACHN renal 37.5% | CAKI-1 renal 12.7% | A498 renal 83.9% | CCRF-CEM leukemia 14.1% | MOLT-4 leukemia 37.6%

Cc1ccc(S(=O)(=O)n2cc(C(=O)C(=O)N3CCOCC3)c3ccccc32)cc1
inactive: HCT-15 colon 96.6% | SNB-75 CNS 104% | SNB-19 CNS 99.5% | U251 CNS 93.8% | PC-3 prostate 67.5% | SK-MEL-5 melanoma 88.1% | UACC-62 melanoma 68.1% | LOX IMVI melanoma 83.9% | SK-MEL-28 melanoma 117% | SK-MEL-2 melanoma 97% | EKVX NSCLC 88% | SN12C renal 87.8% | UO-31 renal 59.7% | TK-10 renal 94.6% | ACHN renal 83.9% | CAKI-1 renal 80.1% | A498 renal 118% | CCRF-CEM leukemia 93.6% | MOLT-4 leukemia 81.5%

O=C(O)Cc1cccc(=O)c(O)c1C(=O)O
inactive: HCT-15 colon 106% | SNB-75 CNS 107% | SNB-19 CNS 105% | U251 CNS 109% | PC-3 prostate 95.7% | SK-MEL-5 melanoma 108% | UACC-62 melanoma 100% | LOX IMVI melanoma 101% | SK-MEL-28 melanoma 110% | SK-MEL-2 melanoma 97.5% | EKVX NSCLC 110% | SN12C renal 101% | UO-31 renal 84.2% | TK-10 renal 108% | ACHN renal 101% | CAKI-1 renal 96.1% | A498 renal 114% | CCRF-CEM leukemia 98.3% | MOLT-4 leukemia 106%

C=C1CCC2C3(C)COC(c4c(OC)cccc4OC)OC3CCC2(C)C1C/C=C1/C(=O)OCC1O (centres undefined)
inactive: HCT-15 colon 48.3% | SNB-75 CNS 50.8% | SNB-19 CNS 77.3% | U251 CNS 35.4% | PC-3 prostate 20.6% | SK-MEL-5 melanoma 64.7% | UACC-62 melanoma 58.9% | LOX IMVI melanoma 15.7% | SK-MEL-28 melanoma 97.3% | SK-MEL-2 melanoma 50% | EKVX NSCLC 96.5% | SN12C renal 28.2% | UO-31 renal 46.2% | TK-10 renal 50.5% | ACHN renal 66% | CAKI-1 renal 172% | A498 renal 102% | MOLT-4 leukemia 51.4%
active: CCRF-CEM leukemia -33.1%

COc1ccc(-c2cc3c(OC)c(OC)c(OC)cc3oc2=O)cc1
inactive: HCT-15 colon 37.9% | HT29 colon 12% | U251 CNS 40.6% | PC-3 prostate 62.1% | SK-MEL-5 melanoma 14.4% | UACC-62 melanoma 40.2% | LOX IMVI melanoma 46.8% | SK-MEL-28 melanoma 67.5% | EKVX NSCLC 64.3% | SN12C renal 56.4% | TK-10 renal 85% | ACHN renal 66.8% | CAKI-1 renal 57.1% | A498 renal 34.2% | MOLT-4 leukemia 64.7%

O=[N+]([O-])c1ccc(OCCCOc2ccccc2)cc1
inactive: HCT-15 colon 99.4% | SNB-75 CNS 97.2% | SNB-19 CNS 105% | U251 CNS 90.7% | PC-3 prostate 94.3% | SK-MEL-5 melanoma 105% | UACC-62 melanoma 93.7% | LOX IMVI melanoma 97.6% | SK-MEL-28 melanoma 103% | SK-MEL-2 melanoma 102% | EKVX NSCLC 96.8% | SN12C renal 104% | UO-31 renal 87.2% | TK-10 renal 97.5% | ACHN renal 106% | CAKI-1 renal 93.9% | A498 renal 102% | CCRF-CEM leukemia 105% | MOLT-4 leukemia 94.6%
